# Assay results: PubChem BioAssay AID504400 (The Scripps Research Institute Molecular Screening Center, 2011)
# Values without a mark were called inactive. No rule for the calls is given here.
# Tested on: Potassium Channel [KATP]
# Experiment: CYP450 and receptor off-target profile – biochemical, Ricerca HitProfilingScreen, selectivity assay for S1P4 agonist project, late-stage follow-up (AID 504400)
# Conditions: Ricerca radioligand binding/enzyme panel plus CYP450, at 10 µM, hits give high values
smiles,measurement,value
Clc1ccc(OCCOc2ccc(Br)nc2Br)c(Cl)c1,inhibition,20%
